Laboratory results published in the supplement of paper PMC12494721.
Structures can show the parent of a compound that is named as a salt.

How the values were obtained:
Conditions in all cases: incubation time: 27 h, anaerobic, 37 °C;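 for the amine columns active = adjusted P below 0.05 in both replicates with a change the same way and a mean fold change under 0.8 or over 1.25; inactive = the rest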
[1] = test system: Clostridium sporogenes DSM 1664; experiment: growth (OD595) fold change vs plate DMSO controls (fold change (ratio)); higher = more growth
Summary of the method: (§1)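 Growth is the fold change relative to the median of plate DMSO controls. Readings came from anaerobic mGAM cultures in 96-well plates grown for 27 h at 37 °C and read at 595 nm. They were blank-subtracted, corrected for compound background with 20 µM compound solutions in water, and converted to OD with a calibration factor of 5. Values are means of 2 biological replicates, and fold changes above 1.5 were set to NA.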

Escherichia coli IAI1 [2] = experiment: as above
Summary of the method: as §1

[3] = test system: Klebsiella aerogenes DSM 30053; experiment: as above
Summary of the method: as §1

[4] = test system: Ruminococcus gnavus DSM 108212; experiment: as above
Summary of the method: as §1

[5] = test system: Klebsiella aerogenes DSM 30053; experiment: fold change of Histamine concentration vs plate DMSO controls (fold change (ratio)); higher = more amine produced, active = hit call of the paper (significant change in both replicates, either direction)
Summary of the method: (§2)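 Amine values are fold changes relative to DMSO-only wells on the same plate. They derive from 27 h, 37 °C anaerobic mGAM cultures of four gut bacterial strains in 80 µL wells, dosed at 20 µM final, or 50 µM final for sweeteners. Extraction of the whole culture, LC–triple-quadrupole MS in dynamic MRM mode, external calibration curves and within-batch drift correction were used, with 2 biological replicates averaged.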

[6] = test system: Clostridium sporogenes DSM 1664; experiment: fold change of Tryptamine concentration vs plate DMSO controls (fold change (ratio)); higher = more amine produced, active = hit call of the paper (significant change in both replicates, either direction)
Summary of the method: as §2

[7] = test system: Ruminococcus gnavus DSM 108212; experiment: as above
Summary of the method: as §2

Escherichia coli IAI1 [8] = experiment: fold change of Putrescine concentration vs plate DMSO controls (fold change (ratio)); higher = more amine produced, active = hit call of the paper (significant change in both replicates, either direction)
Summary of the method: as §2

[9] = test system: Klebsiella aerogenes DSM 30053; experiment: as above
Summary of the method: as §2

Escherichia coli IAI1 [10] = experiment: fold change of Cadaverine concentration vs plate DMSO controls (fold change (ratio)); higher = more amine produced, active = hit call of the paper (significant change in both replicates, either direction)
Summary of the method: as §2

[11] = test system: Klebsiella aerogenes DSM 30053; experiment: as above
Summary of the method: as §2

[12] = test system: Ruminococcus gnavus DSM 108212; experiment: fold change of 2-Phenylethylamine concentration vs plate DMSO controls (fold change (ratio)); higher = more amine produced, active = hit call of the paper (significant change in both replicates, either direction)
Summary of the method: as §2

| SMILES | growth [1] | growth (Escherichia coli IAI1 [2]) | growth [3] | growth [4] | fold change of Histamine concentration [5] | fold change of Tryptamine concentration [6] | fold change of Tryptamine concentration [7] | fold change of Putrescine concentration (Escherichia coli IAI1 [8]) | fold change of Putrescine concentration [9] | fold change of Cadaverine concentration (Escherichia coli IAI1 [10]) | fold change of Cadaverine concentration [11] | fold change of 2-Phenylethylamine concentration [12] |
| --- | --- | --- | --- | --- | --- | --- | --- | --- | --- | --- | --- | --- |
| CN(C)CCCSC(=N)N [Dimaprit dihydrochloride] (20 µM) | 1.04 | 1.04 | 1.02 | 1.03 | 0.939 (inactive) | 0.955 (inactive) | 1.07 (inactive) | 1 (inactive) | 0.996 (inactive) | 0.998 (inactive) | 0.993 (inactive) | 1.07 (inactive) |
| CCOc1ccc(NC(=O)CC(C)O)cc1 (configuration not stated) [Bucetin] (20 µM) | 0.973 | 0.985 | 0.995 | 1.07 | 0.984 (inactive) | 0.999 (inactive) | 0.95 (inactive) | 0.997 (inactive) | 1.01 (inactive) | 0.977 (inactive) | 0.993 (inactive) | 0.936 (inactive) |
| O=C1OC(c2ccc(O)cc2)(c2ccc(O)cc2)c2ccccc21 [Phenolphthalein] (20 µM) | 1.03 | 0.983 | 0.993 | 0.964 | 1 (inactive) | 0.974 (inactive) | 1 (inactive) | 0.991 (inactive) | 0.977 (inactive) | 0.965 (inactive) | 1.02 (inactive) | 0.986 (inactive) |
| CC(C)[N+](C)(CCOC(=O)C1c2ccccc2Oc2ccccc21)C(C)C [Propantheline bromide] (20 µM) | 1.03 | 0.986 | 1 | 0.994 | 1 (inactive) | 0.971 (inactive) | 0.96 (inactive) | 1.02 (inactive) | 0.992 (inactive) | 1.01 (inactive) | 0.996 (inactive) | 0.963 (inactive) |
| C[C@H](NCc1ccc(OCc2cccc(F)c2)cc1)C(N)=O [Safinamide] (20 µM) | 0.894 | 0.992 | 1 | 1.07 | 1.02 (inactive) | 1.03 (inactive) | 0.99 (inactive) | 1 (inactive) | 1 (inactive) | 1.02 (inactive) | 0.983 (inactive) | 0.96 (inactive) |
| O=C(O)c1cc(=O)c2c(OCC(O)COc3cccc4oc(C(=O)O)cc(=O)c34)cccc2o1 [Cromolyn disodium salt] (20 µM) | 1.06 | 1.05 | 1.02 | 1.11 | 0.943 (inactive) | 0.983 (inactive) | 1.04 (inactive) | 0.994 (inactive) | 0.96 (inactive) | 0.99 (inactive) | 0.979 (inactive) | 1.06 (inactive) |
| CCOC1O[C@H]([C@@H](COCc2ccccc2)OCc2ccccc2)[C@H](OCc2ccccc2)[C@H]1O (some centres not stated) [Tribenoside] (20 µM) | 0.917 | 0.959 | 0.99 | 0.972 | 1.06 (inactive) | 0.969 (inactive) | 0.966 (inactive) | 1 (inactive) | 1.03 (inactive) | 1.01 (inactive) | 0.987 (inactive) | 0.961 (inactive) |
| O=C(O)c1cn(-c2ccc(F)cc2)c2cc(N3CCNCC3)c(F)cc2c1=O [Sarafloxacin] (20 µM) | 0.012 | 0.0263 | 0.182 | 0.896 | 0.129 (active) | 0.0563 (active) | 0.8 (inactive) | 0.832 (inactive) | 0.651 (active) | 0.244 (active) | 0.969 (inactive) | 0.894 (inactive) |
| O=C(NC(Cc1cc(=O)[nH]c2ccccc12)C(=O)O)c1ccc(Cl)cc1 (configuration not stated) [Rebamipide] (20 µM) | 0.925 | 1.01 | 0.964 | 0.957 | 0.934 (inactive) | 1.06 (inactive) | 1.28 (active) | 1.07 (inactive) | 0.965 (inactive) | 0.957 (inactive) | 1 (inactive) | 1.52 (active) |
| CC(C)(C)NC[C@H](O)COc1cccc2c1CCCC2=O [(-) Levobunolol hydrochloride] (20 µM) | 0.999 | 0.973 | 0.98 | 0.872 | 1.06 (inactive) | 1 (inactive) | 0.916 (inactive) | 1.04 (inactive) | 1.03 (inactive) | 0.996 (inactive) | 1 (inactive) | 0.866 (inactive) |
| C1CCC(C(CC2CCCCN2)C2CCCCC2)CC1 (configuration not stated) [Perhexiline maleate] (20 µM) | 1.14 | 1 | 1 | 0.952 | 0.983 (inactive) | 1.03 (inactive) | 0.771 (active) | 1.05 (inactive) | 1.01 (inactive) | 1.05 (inactive) | 1 (inactive) | 0.892 (inactive) |
